{"source": "PubChem BioAssay (EPA / NIEHS)", "note": "Results filed as inconclusive are left out. Calls of active or inactive are those of the source. The calls were made as follows: active = hit-call score of the fitted dose curve at least 0.9, where 1 is the maximum; inconclusive = response in the unintended direction; inactive = score below 0.9."}
{"biological_target": "Androgen receptor (Homo sapiens) (UniProt P10275)", "sequence (P10275 whole entry, looked up, the tested form may be a part)": "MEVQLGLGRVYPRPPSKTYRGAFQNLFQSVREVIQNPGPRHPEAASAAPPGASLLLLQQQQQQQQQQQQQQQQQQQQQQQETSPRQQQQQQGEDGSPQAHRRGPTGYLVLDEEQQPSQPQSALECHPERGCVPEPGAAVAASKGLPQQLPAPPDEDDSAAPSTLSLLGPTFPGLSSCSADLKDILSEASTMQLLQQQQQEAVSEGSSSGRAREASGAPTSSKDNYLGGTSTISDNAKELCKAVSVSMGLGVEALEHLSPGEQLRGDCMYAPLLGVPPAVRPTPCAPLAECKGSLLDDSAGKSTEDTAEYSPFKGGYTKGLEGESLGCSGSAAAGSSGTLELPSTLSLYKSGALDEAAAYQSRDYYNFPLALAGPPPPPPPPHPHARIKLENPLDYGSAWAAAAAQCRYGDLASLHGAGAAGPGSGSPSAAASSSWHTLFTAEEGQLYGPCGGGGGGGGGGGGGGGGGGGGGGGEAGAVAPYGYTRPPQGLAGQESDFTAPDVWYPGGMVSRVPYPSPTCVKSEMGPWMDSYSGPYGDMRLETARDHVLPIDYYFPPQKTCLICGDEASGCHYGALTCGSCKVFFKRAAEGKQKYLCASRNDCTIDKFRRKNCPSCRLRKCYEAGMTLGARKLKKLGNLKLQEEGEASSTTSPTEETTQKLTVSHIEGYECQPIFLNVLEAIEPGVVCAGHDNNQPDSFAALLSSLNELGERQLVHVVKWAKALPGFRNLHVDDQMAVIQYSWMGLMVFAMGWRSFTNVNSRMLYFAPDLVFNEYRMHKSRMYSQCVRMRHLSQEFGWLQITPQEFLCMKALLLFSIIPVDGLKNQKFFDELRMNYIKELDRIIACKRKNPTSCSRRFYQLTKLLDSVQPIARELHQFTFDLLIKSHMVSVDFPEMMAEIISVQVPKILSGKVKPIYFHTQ", "test": "ATG_AR_TRANS: Attagene TRANS-FACTORIAL HepG2 Assay for human Androgen Receptor (AR) (AID 2282973)", "settings": "HepG2 Attagene TRANS-FACTORIAL AR reporter transcription", "method_in_brief": "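Readout is reporter transcript abundance, quantified by fluorescent RT-PCR products separated on capillary electrophoresis. Human HepG2 liver cells carried transiently transfected NR-Gal4 chimera plus GAL4-UAS reporter constructs and were dosed for 24 h; activity scored upward versus DMSO.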"}
{"smiles": "CCCCCCCC(OC)OC", "outcome": "inactive"}
{"smiles": "CCN(CC)c1ccc(N=Nc2ccccc2)cc1", "outcome": "inactive"}
{"smiles": "CCC(O)CO", "note": "(stereo not given)", "outcome": "inactive"}
{"smiles": "CCCCCCOC(=O)c1ccc(O)cc1", "outcome": "inactive"}
{"smiles": "OCCCS", "outcome": "inactive"}
{"smiles": "CC(=O)O[C@H]1C[C@@H]2CC[C@@]1(C)C2(C)C", "outcome": "inactive"}
{"smiles": "O=C1CCCCC1", "outcome": "inactive"}
{"smiles": "Nc1cc([N+](=O)[O-])ccc1O", "outcome": "inactive"}
{"smiles": "CCCCC(CC)COC(=O)/C=C\\C(=O)OCC(CC)CCCC", "note": "(stereo not given)", "outcome": "inactive"}
{"smiles": "CCC(=O)C1CC(C(C)C)CC=C1C", "note": "(stereo not given)", "outcome": "inactive"}
{"smiles": "COC(=O)C(F)(F)C(F)(F)C(F)(F)C(F)(F)C(F)(F)F", "outcome": "inactive"}
{"smiles": "C=CC(F)(F)C(F)(F)C(F)(F)C(F)(F)F", "outcome": "inactive"}
{"smiles": "C=C(C)C1CC=C(C)C(=O)C1", "note": "(stereo not given)", "outcome": "inactive"}
{"smiles": "CO[Si](C)(CCC(F)(F)C(F)(F)C(F)(F)C(F)(F)C(F)(F)C(F)(F)F)OC", "outcome": "inactive"}
{"smiles": "COc1ccc(CCO)cc1", "outcome": "inactive"}
{"smiles": "Cc1ccc(O)cn1", "outcome": "inactive"}
{"smiles": "Clc1sc(Cl)c(Cl)c1Cl", "outcome": "inactive"}
{"smiles": "CCOC(=O)OC(=O)OCC", "outcome": "inactive"}
{"smiles": "N=C1C=CC(=C(c2ccc(N)cc2)c2ccc(N)cc2)C=C1", "outcome": "inactive"}
{"smiles": "CC1=CP(=O)(c2ccccc2)CC1", "note": "(stereo not given)", "outcome": "inactive"}
{"smiles": "CCCCCCS", "outcome": "inactive"}
{"smiles": "O=C(Cl)C(F)(F)C(F)(F)C(F)(F)C(F)(F)C(F)(F)C(F)(F)F", "outcome": "inactive"}
{"smiles": "CC1=CC2C3C=CC(C3)C2C1C", "note": "(stereo not given)", "outcome": "inactive"}
{"smiles": "N#Cc1ccc(C(c2ccc(C#N)cc2)n2cncn2)cc1", "outcome": "inactive"}
{"smiles": "OCc1ccccc1", "outcome": "inactive"}
{"smiles": "CCCCCCc1ccc(N)cc1", "outcome": "inactive"}
{"smiles": "COC(=O)c1cccc(C)c1S(=O)(=O)NC(=O)Nc1nc(OCC(F)(F)F)nc(N(C)C)n1", "outcome": "inactive"}
{"smiles": "OCCC(F)(F)C(F)(F)C(F)(F)C(F)(F)F", "outcome": "inactive"}
{"smiles": "FC(F)(F)C(F)(F)CNCC(F)(F)C(F)(F)F", "outcome": "inactive"}
{"smiles": "CCO[Si](C)(C)OCC", "outcome": "inactive"}
{"smiles": "CC(=O)C=O", "outcome": "inactive"}
{"smiles": "FC(F)(F)C(F)(F)C(F)(F)C(F)(F)C(F)(F)CCI", "outcome": "inactive"}
{"smiles": "O=Nc1ccc(Nc2ccccc2)cc1", "outcome": "inactive"}
{"smiles": "OCCN(CCO)c1cccc(Cl)c1", "outcome": "inactive"}
{"smiles": "CC(C)c1ccc2c(c1)CC[C@H]1[C@](C)(CN)CCC[C@]21C", "outcome": "inactive"}
{"smiles": "OCC(F)(F)C(F)(F)C(F)(F)F", "outcome": "inactive"}
{"smiles": "CCc1ccc(C(c2ccc(CC)cc2)C(Cl)Cl)cc1", "outcome": "inactive"}
{"smiles": "Cc1ccc(C)c(O)c1C", "outcome": "inactive"}
{"smiles": "c1ccc2c(c1)CCC2", "outcome": "inactive"}
{"smiles": "O=C(Nc1ccccc1)c1cc([N+](=O)[O-])ccc1Cl", "outcome": "inactive"}
